Compounds with a hit are over-represented: about 2.9% of the library has one in this group of screens.
KDM5B inh: blocks human KDM5B histone demethylase activity; Q9UGL1; KDM5B demethylase, FDH-coupled NADH fluorescence (FDH is formaldehyde dehydrogenase); Potency, µM (series often up to 57.7 µM), hits mostly inhibitors; 220,000 tested, 2.6% active; AID 1347165; also: potency is read from the fitted curve at half-maximal effect; 0% is about no effect; nearly all actives have a fitted effect of over 70% in size
Target sequence (Q9UGL1 whole entry, looked up): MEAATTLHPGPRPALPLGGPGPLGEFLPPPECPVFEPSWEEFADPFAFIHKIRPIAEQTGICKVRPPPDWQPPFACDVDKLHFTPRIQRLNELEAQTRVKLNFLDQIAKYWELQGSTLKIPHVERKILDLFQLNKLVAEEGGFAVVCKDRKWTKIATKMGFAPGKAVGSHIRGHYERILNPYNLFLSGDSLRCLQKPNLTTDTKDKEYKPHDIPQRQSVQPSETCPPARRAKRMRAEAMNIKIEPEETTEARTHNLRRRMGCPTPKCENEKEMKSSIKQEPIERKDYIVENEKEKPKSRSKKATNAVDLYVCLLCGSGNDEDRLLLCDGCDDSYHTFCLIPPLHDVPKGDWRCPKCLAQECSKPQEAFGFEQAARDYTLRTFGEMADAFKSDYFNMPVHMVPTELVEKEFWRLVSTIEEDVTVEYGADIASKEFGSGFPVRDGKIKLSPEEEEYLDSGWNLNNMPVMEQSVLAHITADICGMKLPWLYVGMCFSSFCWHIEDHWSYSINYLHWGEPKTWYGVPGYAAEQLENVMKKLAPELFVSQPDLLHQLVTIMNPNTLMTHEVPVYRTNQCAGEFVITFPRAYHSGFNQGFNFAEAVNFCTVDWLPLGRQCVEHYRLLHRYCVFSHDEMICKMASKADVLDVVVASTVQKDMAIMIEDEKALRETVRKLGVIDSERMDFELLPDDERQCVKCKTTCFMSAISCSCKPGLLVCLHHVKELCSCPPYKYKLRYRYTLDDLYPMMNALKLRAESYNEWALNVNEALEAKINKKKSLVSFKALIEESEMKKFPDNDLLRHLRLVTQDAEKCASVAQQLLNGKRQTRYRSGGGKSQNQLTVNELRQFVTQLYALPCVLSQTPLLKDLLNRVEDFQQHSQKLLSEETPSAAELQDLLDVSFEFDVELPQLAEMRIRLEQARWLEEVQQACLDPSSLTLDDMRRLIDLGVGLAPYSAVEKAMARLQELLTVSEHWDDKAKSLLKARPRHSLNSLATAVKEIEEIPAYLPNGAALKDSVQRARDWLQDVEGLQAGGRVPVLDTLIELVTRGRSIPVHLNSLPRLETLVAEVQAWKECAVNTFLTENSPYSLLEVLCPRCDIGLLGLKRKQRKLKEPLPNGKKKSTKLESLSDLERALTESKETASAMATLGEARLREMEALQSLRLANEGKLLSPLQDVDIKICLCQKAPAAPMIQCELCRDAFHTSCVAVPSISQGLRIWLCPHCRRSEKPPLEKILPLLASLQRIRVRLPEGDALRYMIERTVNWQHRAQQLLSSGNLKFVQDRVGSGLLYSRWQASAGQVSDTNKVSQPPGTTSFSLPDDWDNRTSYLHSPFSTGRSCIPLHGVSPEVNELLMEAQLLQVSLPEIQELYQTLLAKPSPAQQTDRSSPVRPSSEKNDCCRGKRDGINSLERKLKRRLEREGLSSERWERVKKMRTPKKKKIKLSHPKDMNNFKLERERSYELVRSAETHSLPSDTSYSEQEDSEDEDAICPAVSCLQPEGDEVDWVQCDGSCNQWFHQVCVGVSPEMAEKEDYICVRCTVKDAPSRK
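KDM5BΔAP (200 nM final) in 50 mM HEPES pH 7.5, 0.01% Tween-20 was preincubated 10 min at RT with compound over a concentration range. Substrate mix (H3K4me3 12.5 µM, α-KG 25 µM, Fe²⁺, ascorbate, NAD⁺, FDH) was added, and NADH fluorescence change over 30 min gave dose-response curves.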
IP6K1 inhibitor: inhibitors of human IP6K1 | IP6K1 kinase, ADP-Glo luminescence, 2 h; hits give low values | activity change, % (series mostly up to about 58 µM) | 140,000 tested, 0.81% active | AID 1645851; in the data active = activity change below about -25%; also: % is scaled to controls: 0 for no effect and ±100 for the full control effect
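ADP-Glo luminescence measures ADP made by human IP6K1 during a 2 h RT reaction with ATP/IP6 (mix at 1.3 mM/130 uM); top library doses 57.5 and 19.1 uM final.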
HEK293 viab: reduces viability of HEK-293 SNCA reporter cells; HEK-293-SNCA-luc viability, GF-AFC fluorescence, 24 h; Potency, µM (highest dose often 57.1 µM), without a hit: top-dose activity change, negative = cytotoxicity, usual class: cytotoxic; 150,000 tested, 0.12% active; AID 1671193;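 also: potency is read from the fitted curve at half-maximal effect; 0% = DMSO-treated cells and -100% = medium-only wells without cells; nearly all actives have a fitted effect of over 30% in size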
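Cytotoxicity counterscreen: after 24 h compound treatment of genome-edited SNCA-luciferase HEK-293 cells, live-cell protease substrate GF-AFC read by fluorescence after 30 min; activity scaled between DMSO (0%) and medium-only (-100%), curves Hill-fitted.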
SNCA expr inhib: SNCA gene expression inhibition; Potency, µM (series often up to 57.2 µM), inactives show at the top dose activity change, negative = inhibition, actives largely listed as inhibitors; HEK-293 SNCA-luciferase knock-in, luminescence, 24 h; 140,000 tested, 0.17% active;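 also: potency is read from the fitted curve at half-maximal effect; plate controls were DMSO cells for no effect and cell-free wells for full effect; nearly all actives have a fitted effect of over 45% in size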
Active calls of the source: *; i = inactive; ? = inconclusive; . = not tested or not shown; [ ] = dose if it differs, or a comment. Unless noted, calls follow the shape of the dose curve; as a rule, active = well fitted curve in the direction sought with a large enough effect; inconclusive = small, poorly fitted or top-dose-only effect, or another doubt; inactive = no such curve, though single readings can be large; an effect the other way counts as inactive or inconclusive.

SMILES	KDM5B inh	IP6K1 inhibitor	HEK293 viab	SNCA expr inhib
O=C(NCCc1ccccn1)c1ccc(-c2nnc3ccc(NC(=O)C4CCC4)cn23)cc1	?	-9.0	-11.4%	8.0%
Cn1cc(CN2CCCC23CCN(c2ccc(C(F)(F)F)cn2)CC3)cc1C#N	28.2µM*	13.2	-6.3%	2.2%
COc1cccc(-c2ccc(C(=O)O)cc2)c1	112µM*	-19.9	-3.6%[87.6 µM]	42.3%[87.6 µM]
O=C1NC2(CCCN(C(=O)c3ccccn3)C2)Oc2ccccc21 (centres undefined)	i	33.9	0.8%[87.6 µM]	39.2%[87.6 µM]
COc1ccc2c(c1)C(C[C@H]1CN(C(=O)C3CC3)CC[C@H]1CC(=O)O)=NCC2	39.8µM*	15.0	9.5%[87.6 µM]	-10.6%[87.6 µM]
NC(=O)Cc1c[nH]c2ncc(-c3ccccc3Oc3ccccc3)cc12	?	-9.5	13.0%[87.6 µM]	?
Cc1cc(C)c(NC(=O)Cn2c(=O)n(Cc3ccccc3)c(=O)c3c(C)c(C(=O)N(C)C)sc32)c(C)c1	i	22.7	2.0%	-11.9%
O=C(O)CCCC(=O)N[C@H]1CO[C@H]2[C@@H]1OC[C@@H]2Nc1nccc(-c2ccc(-c3ccccc3)cc2)n1	31.6µM*	7.3	8.8%	19.2%
CNC(=O)c1cc2cc(-c3c(C)noc3C)nc(-c3ccccc3C)c2o1	35.5µM*	5.2	-12.7%[87.6 µM]	53.8%[87.6 µM]
COc1cccc(-c2cc3c(=O)n(CCNC(=O)c4ccc(C(C)(C)C)cc4)ccn3n2)c1	25.1µM*	-13.7	-16.0%	-12.8%
O=C(NCc1ccccc1Cl)C1CCc2nnc(C3CCN([S+](=O)([O-])c4ccccc4Cl)CC3)n21 (centres undefined)	.	-6.4	6.2%	2.8%
O=C1CC(c2noc(-c3ccccc3)n2)CN1c1ccc(Cl)cc1 (centres undefined)	i	-2.5	2.0%	-7.0%
CN(C)c1cccc(C(=O)NCCC2CCN(C(=O)Nc3cc(F)cc(F)c3)CC2)c1	31.6µM*	-4.5	-0.7%	119.8%
CCOC(=O)c1ccccc1NC(=O)COc1ccccc1-c1nnc(-c2ccccc2)o1	i	25.3	?	?
Cc1ccc(NC(=O)CCCn2nc(C)c3c(C)n(-c4ccccc4)nc3c2=O)cc1Cl	i	20.4	9.6%	38.4%
COc1ccccc1-c1nc2cnccn2c1NCCC(=O)Nc1ccc(C)cc1C	?	16.0	?	-8.4%
CCCCNc1nc(-c2ccc(Cl)cc2Cl)cs1	i	.	.	.
COc1ccc(C(=O)N[C@@H]2CN(c3ncccn3)C[C@H]2CN(C)C)c(OC)n1	25.1µM*	16.3	-7.0%	0.9%
Cn1nc(-c2ccncc2)cc1NC(=O)c1ccccc1F	.	-5.1	-0.5%[87.6 µM]	-16.7%[87.6 µM]
COc1ccc(C(=O)N[C@@H]2CN(Cc3cccnc3)C[C@H]2CN(C)C)c(OC)c1	?	13.6	-24.0%	-4.1%
COc1cccc(-c2ncc(CNC(=O)[C@H]3CC[C@@H](N)C3)s2)c1	25.1µM*	23.3	6.1%	37.1%
Oc1ccccc1CN1CCNc2cnc(Oc3ccccc3)cc2C1	?	-12.0	1.6%[87.6 µM]	-26.4%[87.6 µM]
CC1(COCC2CC2)COc2ccc(C(=O)NCc3cccc(F)c3)cc2N1 (centres undefined)	39.8µM*	12.7	-10.8%[87.6 µM]	2.9%[87.6 µM]
c1cncc(-c2nc3ccncc3[nH]2)c1	?	1.5	3.8%[87.6 µM]	3.8%[87.6 µM]
CCn1ccc2c(CN3CCC4(CCCN(CCOC)C4=O)C3)cccc21 (centres undefined)	28.2µM*	-0.2	-8.8%	8.6%
SMILES	KDM5B inh	IP6K1 inhibitor	HEK293 viab	SNCA expr inhib
O=c1cc(-c2ccccn2)oc2c(NC3CCOCC3)nccc12	31.6µM*	-19.1	-1.1%[87.6 µM]	-11.1%[87.6 µM]
CC(=O)NCC1CCCN(Cc2ccc(-c3ccccc3C#N)o2)C1 (centres undefined)	28.2µM*	16.8	-13.4%	?
COCCNC(=O)c1cc(-c2ccccc2F)cc2c1OCCN2Cc1cccnc1	31.6µM*	-14.8	?	-15.1%[87.6 µM]
COc1ccccc1-c1ccc(CN2CCC(NC(=O)c3ccc(C(F)(F)F)cc3)C2)cc1 (centres undefined)	.	28.0	.	.
c1cncc(-c2nc3ncccc3[nH]2)c1	35.5µM*	5.4	9.5%[87.6 µM]	-1.8%[87.6 µM]
COc1cccc(-c2cc(-c3cccs3)nc3c(C)noc23)c1	?	-11.5	7.9%[87.6 µM]	-10.7%[87.6 µM]
Cn1ncc2c(C(=O)NCc3cccc(F)c3)cc(-c3cccc(C(F)(F)F)c3)nc21	.	-1.6	.	.
COCc1ccc2c(c1)c(OC(C)(C)C(=O)NC1CCOCC1)nn2CCC(C)C	39.8µM*	-2.1	-12.4%[87.6 µM]	-24.1%[87.6 µM]
CC(C)CNc1nc(-c2ccc3c(c2)NC(=O)CO3)cs1	i	.	.	.
CN(C)C[C@@H]1CN(c2ncccn2)C[C@H]1NC(=O)Cc1ccc(F)cc1	28.2µM*	4.8	6.4%	0.6%
Cc1noc(C)c1-c1cnc(Nc2ccc(CN3CCN(C)CC3)cc2)c2c1CCO2	25.1µM*	9.5	-12.8%[87.6 µM]	61.5%[87.6 µM]
C[S+](=O)([O-])c1ccc(-c2cc3c(ccn3Cc3ccncc3)c(N3CCOCC3)n2)cc1	25.1µM*	-3.2	?	-14.7%
CCCc1noc(-c2cccn3c(CNC(=O)c4ccc(C)cc4C)nnc23)n1	?	10.8	-1.8%	-22.0%
COCc1cc(NCCCNc2cccnc2)ncn1	14.1µM*	4.5	-0.2%	-0.3%
O=C(Cc1c[nH]c2ncc(-c3ccc(Oc4ccccc4)cc3)cc12)NCc1cccnc1	?	-14.9	?	?
O=C(NCc1ccc(N2CCOCC2)cc1)c1cccnc1N1CC2CC(C1)[C@H]1CCCC(=O)N1C2 (some centres undefined)	?	-1.3	11.7%	?
CCCC(O)CN1CCC(=O)N(C2CCCC2)Cc2ccccc21 (centres undefined)	.	6.2	.	.
O=C(O)Cn1ccc2cc(OCCc3cccc(-c4ccc(F)cc4F)c3)cnc21	35.5µM*	-8.6	-10.9%[87.6 µM]	-11.2%[87.6 µM]
COc1ccccc1-c1cccc(C(=O)N2CCN(C(=O)c3ccc(C(F)(F)F)cc3)CC2)c1	.	18.0	5.5%[12.5 µM]	-18.4%
CCCCOc1ccc(-c2nc(C3CC(=O)N(c4ccc(OC)cc4)C3)no2)cc1 (centres undefined)	?	-2.3	6.4%	23.2%
CC(C)C(NC(=O)C1CCC1)C(=O)N1CCN(c2ccccn2)CC1 (centres undefined)	22.4µM*	4.5	0.5%	1.2%
COc1ccc(NC(=O)N2CC[C@@H](CC(=O)O)[C@@H](CC3=NCCc4cc(OC)c(OC)cc43)C2)cc1	35.5µM*	6.3	7.2%	36.2%
COc1ccc(-c2noc([C@@H]3CCCN3C(=O)Cc3ccc(F)cc3)n2)cc1OC	28.2µM*	3.8	-15.8%	6.2%
COc1ccc(-c2noc(C3CC(=O)N(c4ccccc4)C3)n2)c(OC)c1 (centres undefined)	i	-10.4	-6.1%	69.7%
COc1ccc(-c2noc([C@@H]3CCCN3C(=O)Cc3ccccc3C)n2)cc1OC	28.2µM*	3.6	-15.6%	5.9%
CCC(C(=O)Nc1ccc(C(C)=O)cc1)n1c(=O)c(-c2ccccc2NC(C)=O)nc2ccccc21 (centres undefined)	i	.	.	.

Compound activity deposited in PubChem BioAssay by National Center for Advancing Translational Sciences (NCATS).
